# Legend:
# Assay in all cases: PBM binding z-score (relative to random genomic background probes); higher = stronger binding; sequences stand for … in GC…GCGATTGACAGCGTAGAATGAAGG
# [1] = system: FXR:RXRa (NR concentration 270 nM, RXRa partner concentration 90 nM)
# Summary of the method: (§1)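 Ligand-free nuclear receptor dimers were applied to custom Agilent 4×180K protein-binding microarrays whose double-stranded probes carried direct-repeat seeds, single-nucleotide variants, half-site ablations and random human genomic background sequences in 34-nt variable regions. Incubation lasted 1 h. Binding z-scores were computed against the random background probes from regression-normalized fluorescence.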
# [2] = system: LXRa:RXRa (NR concentration 270 nM, RXRa partner concentration 90 nM)
# Summary of the method: as §1
# [3] = system: LXRa homodimer (NR concentration 270 nM)
# Summary of the method: as §1
# [4] = system: LXRb:RXRa (NR concentration 270 nM, RXRa partner concentration 90 nM)
# Summary of the method: as §1
# [5] = system: LXRb homodimer (NR concentration 270 nM)
# Summary of the method: as §1
# [6] = system: PPARa:RXRa (NR concentration 270 nM, RXRa partner concentration 90 nM)
# Summary of the method: as §1
# [7] = system: PPARg:RXRa (NR concentration 180 nM, RXRa partner concentration 90 nM)
# Summary of the method: as §1
# [8] = system: PPARg:RXRa 270nM:90nM, anti-RXR (NR concentration 270 nM, RXRa partner concentration 90 nM)
# Summary of the method: as §1
# [9] = system: PPARg:RXRa 30nM:10nM, anti-RXR (NR concentration 30 nM, RXRa partner concentration 10 nM)
# Summary of the method: as §1
# [10] = system: PPARg:RXRa 90nM:30nM, anti-RXR (NR concentration 90 nM, RXRa partner concentration 30 nM)
# Summary of the method: as §1
# [11] = system: PPARg:RXRa DBDmut IVT, anti-RXR (DBD mutation: RXRa K156A/R161A, NR concentration 270 nM, RXRa partner concentration 90 nM)
# Summary of the method: as §1
# [12] = system: PPARg:RXRa IVT, anti-PPARg (NR concentration 270 nM, RXRa partner concentration 90 nM)
# Summary of the method: as §1
# [13] = system: PPARg DBDmut:RXRa IVT, anti-PPARg (DBD mutation: PPARg1 K132A/R137A, NR concentration 270 nM, RXRa partner concentration 90 nM)
# Summary of the method: as §1
# [14] = system: PPARg DBDmut IVT, anti-PPARg (DBD mutation: PPARg1 K132A/R137A, NR concentration 270 nM)
# Summary of the method: as §1
# [15] = system: PPARg homodimer (NR concentration 180 nM)
# Summary of the method: as §1
# [16] = system: PXR:RXRa (NR concentration 270 nM, RXRa partner concentration 90 nM)
# Summary of the method: as §1
# [17] = system: PXR homodimer (NR concentration 270 nM)
# Summary of the method: as §1
# [18] = system: RARa:RXR (NR concentration 270 nM, RXRa partner concentration 90 nM)
# Summary of the method: as §1
# [19] = system: RARa homodimer (NR concentration 270 nM)
# Summary of the method: as §1
# [20] = system: RARb:RXRa (NR concentration 270 nM, RXRa partner concentration 90 nM)
# Summary of the method: as §1
Sequence,PBM binding z-score [1],PBM binding z-score [2],PBM binding z-score [3],PBM binding z-score [4],PBM binding z-score [5],PBM binding z-score [6],PBM binding z-score [7],PBM binding z-score [8],PBM binding z-score [9],PBM binding z-score [10],PBM binding z-score [11],PBM binding z-score [12],PBM binding z-score [13],PBM binding z-score [14],PBM binding z-score [15],PBM binding z-score [16],PBM binding z-score [17],PBM binding z-score [18],PBM binding z-score [19],PBM binding z-score [20]
GCTAGTTGGTCAGTAAGAGGTCACACACCGGTCG,2.76,3.64,4.57,3.51,0.636,3.99,1.86,2.95,1.14,2.34,0.963,2.75,0.167,0.349,2.96,4.78,1.57,5.53,2.06,3.73
ACTAGCTGGCCAAGGGTCACTCAAGATTAGTCCG,2.23,2.82,0.129,2.53,-0.388,3.71,4.25,5.31,3.16,5.05,-0.256,1.86,-0.605,-0.878,1.67,2.92,-0.559,3.54,-0.213,3.34
TCAGACAGATGAAGGTAACTCAGGTACGCAGTCG,0.719,0.98,-0.272,0.763,-0.545,0.832,0.832,2.06,4.27,3.3,2.29,0.179,-0.273,-0.478,0.326,0.521,0.216,0.684,0.265,0.227
CTCGAAAGGTTGGTTGAGGTGAGTATACGGATAA,1.15,0.487,-0.0312,0.38,-0.269,0.843,-0.0296,0.107,0.0087,0.291,-0.057,0.667,-0.538,-0.309,0.774,1.11,0.376,1.09,0.368,1.17
TCTTGTAGATCTAAGGTTAAGAAAGCCGAAGCCT,0.97,0.808,0.287,1.16,-0.127,1.98,1.85,3.71,3.41,4.08,1.71,0.863,0.224,-0.213,0.385,0.921,-0.35,1.55,-0.0766,0.9
CTTACTGGGCCATTCAGAGGTCATTGATCATATG,3.23,4.72,6.7,4.11,0.985,4.48,4.03,4.43,2.21,3.71,6.81,6.21,0.768,1.22,2.09,4.88,2.99,4.16,0.436,3.23
CAAACTAGGTCACGAAACGTCAAAGTCGAATGAC,4.62,3.49,0.329,2.55,0.542,5.24,9.06,7.26,5.44,7.36,8.38,9.02,2.1,1.7,2,1.76,0.0967,2.91,0.992,4.36
CCTTACGGGTGACTGACAGGTTATAGCATTTGGA,0.488,0.771,-0.154,0.347,-0.474,1.2,0.53,0.218,0.1,-0.0326,1.95,1.09,0.0764,-0.581,0.697,0.299,-0.0252,0.82,0.181,0.546
TCATATAAGTAAAAGGTGAAAGTCGGTGTGGTAA,1.04,1.71,0.168,1.8,0.141,3.59,3.78,5.58,5.48,6.35,3.39,2.38,0.923,0.618,1.82,1.24,0.368,2.22,1.48,1.83
ATATGTAGGTTATCGGGTCATTCAATTTGCGCAT,3.06,3.55,1.95,3.51,0.979,5.11,7.6,6.31,3.98,6.15,7.45,7.56,2.44,2.36,2.28,3.43,1.39,3.8,1.75,2.87
AGTCAAAGTTCAGGACGAGGTAGCGTAAAGCACG,3.74,3.36,1.03,1.58,-0.21,3.13,4.27,4.86,1.87,3.74,-0.637,1.36,-0.194,-0.537,1.46,2.36,0.831,2.26,0.252,4.31
CGTCCAAGATCAAAGGTCAGTGAAGAGATGACGG,3.66,3.73,1.53,3.21,0.413,4.84,5.29,5.82,3.81,5.56,0.235,2.39,0.493,-0.0647,3.36,3.67,0.13,5.06,1.29,4.37
TCATATAGGAAATACAGGTGAAAGTCGGCATCTA,1.36,1.32,0.335,1.27,0.00276,1.6,1.1,2.77,4.7,3.66,3.01,1.27,1.58,0.426,1.31,0.596,0.578,0.964,1.97,0.372
CGAACTTGGTCAAGGACAGTGAATCTCCGCACGC,0.162,-0.375,-0.73,-0.622,-1.03,-0.114,0.382,0.0325,-0.999,-0.567,1.01,0.689,-0.557,-0.422,-0.784,-0.25,-0.515,-0.377,-0.435,1.34

# Source: the supplement of paper PMC6555819
